Test results reported in PubChem BioAssay AID504636 (National Center for Advancing Translational Sciences (NCATS), 2011).
Screen size: about 1,100 compounds; about 490 (45%) were called active. Another 33% or so got no clear call; they are omitted. The set was probably picked from earlier hits. Only a selection was taken, and actives are over-represented in it overall. A number with no mark means an inactive call. Calls come from the whole dose curve.
Note: nearly all actives have a fitted effect of over 60% in size.
Potency is the fitted concentration of half-maximal effect.

The compounds below were run against ATP-dependent 6-phosphofructokinase (Trypanosoma brucei brucei) (UniProt O15648) (assay: Tb PFK orthogonal confirmatory assay using ATP depletion (Kinase-Glo Plus) as an alternative measure of Tb PFK activity: Hit Validation). Conditions: Tb PFK enzyme, Kinase-Glo Plus luminescence; series mostly up to 57.5 µM; inhibition: at the top concentration.
Sequence of ATP-dependent 6-phosphofructokinase (Trypanosoma brucei brucei) (O15648 whole entry, looked up): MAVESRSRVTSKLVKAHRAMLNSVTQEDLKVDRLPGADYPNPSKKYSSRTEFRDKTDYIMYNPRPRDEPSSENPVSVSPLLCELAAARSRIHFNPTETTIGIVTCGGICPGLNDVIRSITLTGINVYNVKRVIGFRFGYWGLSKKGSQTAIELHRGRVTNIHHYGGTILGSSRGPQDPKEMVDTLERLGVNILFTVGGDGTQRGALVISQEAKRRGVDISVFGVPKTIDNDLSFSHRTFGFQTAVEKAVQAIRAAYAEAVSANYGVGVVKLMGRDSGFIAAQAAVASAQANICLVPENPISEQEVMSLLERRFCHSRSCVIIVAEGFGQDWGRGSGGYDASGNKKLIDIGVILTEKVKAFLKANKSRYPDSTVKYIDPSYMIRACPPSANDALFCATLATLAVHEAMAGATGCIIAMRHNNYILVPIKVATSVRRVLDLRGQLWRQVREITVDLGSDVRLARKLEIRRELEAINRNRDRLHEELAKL
From the text: Various species of the protozoan family Trypanosomatidae are responsible for a range of serious human diseases in tropical and subtropical areas of the world. […] Many of the disorders caused by trypanosomatids are fatal if left untreated, but most currently used drugs are inefficient and toxic.
Oxidative metabolism involving the mitochondrial tricarboxylic acid cycle and oxidative phosphorylation are repressed in these parasites, and recent RNA interference (RNAi) experiments have shown that even partial depletion of certain individual glycolytic enzymes can lead to the death of cultured parasites. One such glycolytic enzyme, phosphofructokinase (PFK), catalyzes the formation of fructose-1,6-bisphosphate (F1,6BP) and ADP from fructose-6-phosphate (F6P) and ATP, and in many metabolic circumstances makes an important contribution to the control of flux through the glycolytic pathway. As a specific glycolytic target, PFK is particularly attractive as it catalyzes the first irreversible step in glycolysis, and structural and kinetic studies have shown very substantial and essential differences from corresponding host enzymes, allowing for the discovery of parasite-selective inhibitors.
The primary qHTS data of T. brucei PFK and ADP-Glo confirmatory data are available in PubChem (AIDs: 485367 and 485368). A luminescent secondary assay was also performed that used luciferase-based nucleotide detection (Kinase-Glo Plus, Promega) similar to the qHTS, but which used ATP (rather than ADP) concentration as an alternate measure of T. brucei PFK activity. The assay measures substrate depletion (ATP) rather than product formation (ADP), coupled to an identical manner of luciferase-based signal detection. As such, compounds which truly act on T. brucei PFK produce a change in signal in the opposite direction of the primary qHTS assay, while compounds which affect the final luciferase reaction produce signal changes in identical directions. Compounds were screened as a concentration-titration series that ranged from 57uM to 0.7nM.
1. Verlinde, C.L., et al., Glycolysis as a target for the design of new anti-trypanosome drugs. Drug Resist Updat, 2001. 4(1): p. 50-65.
2. Albert, M.A., et al., Experimental and in silico analyses of glycolytic flux control in bloodstream form Trypanosoma brucei. J Biol Chem, 2005. 280(31): p. 28306-15.
3. […] J Mol Biol, 2009. 385(5): p. 1519-33.
NIH Molecular Libraries Probe Production Network [MLPCN]
NIH Chemical Genomics Center [NCGC]
PI Name: Dr. Malcolm Walkinshaw
Substrate buffer was dispensed into white, solid 1536-well plates at 3ul/well in 0.1M triethanolamine (TEA) buffer, pH 8.0, containing final concentrations of 5 mM MgCl2, 0.01% Tween20, 0.5 mM fructose-6-phosphate (F6P) and 0.1mM ATP. Then, 23nl of compounds or DMSO were delivered to each well using a pin tool. One ul T. brucei PFK (0.1M TEA, 0.01% Tween20, 0.1% bovine serum albumin (BSA) and 1.25nM PFK, final concentrations) was then dispensed, and plates were incubated at room temperature for 45 min. The luminescent detection reagent, Kinase-Glo Plus (Promega), was then added at 2ul/well and incubated for ten minutes at room temperature. The plates were measured on a ViewLux plate reader for luminescent signal using a clear filter with a one second exposure. The %Activity was determined from the corrected luminescence values. As no specific T. brucei PFK inhibitors have been identified in the literature, 1x (1.25nM) and 0x PFK enzyme controls (untreated) were included to normalize %Activity of identified inhibitors; 0x enzyme values corresponded to 100%Activity (full inhibition), while 1x PFK enzyme values were used to normalize 0% Activity (no inhibition). The Kinase-Glo Plus protocol varies from the primary screen in that it measures ATP, rather than ADP, concentration, and thus provides a measure of substrate depletion, rather than of product formation.
[…]
With `O=C1CSC(=S)N1/N=C/c1ccc(O)c([N+](=O)[O-])c1` the “inhibition” value was -23.4%. In the case of `O=[N+]([O-])/C=C/c1ccc2c(ccn2Cc2ccccc2)c1`, the Potency is reported as 10.7 µM (active). For `Cn1nnnc1NCc1ccc(Cl)c(Cl)c1`, the Potency was 10.7 µM (active). `Cn1sc(=O)c2cc(S(=O)(=O)NC3CC3)ccc21` was tested, and the Potency was 7.57 µM (active). For `CCOc1cccc(/C=N/N2C(=O)CSC2=S)c1O`, the Potency was 30.1 µM (active). For `Cc1ccc(-c2nn(-c3ccccc3)cc2/C=C2\SC(=S)N(CCCCCC(=O)O)C2=O)o1`, the Potency was 9.53 µM (active). In the case of `OC(CNCc1ccc(Cl)c(Cl)c1)c1ccccc1` (stereo unspecified), the Potency is reported as 21.3 µM (active). With `COC(=O)CC(=O)N1CCN(c2ccc(Cl)c(Cl)c2)CC1` the Potency was 23.9 µM (active). In the case of `OCCN1CCN(C(=S)c2ccc(-c3ccccc3)cc2)CC1`, the Potency is reported as 9.53 µM (active). For `O=C(CSc1nc(O)c(Cc2ccccc2)c(=O)[nH]1)Nc1nc2c(s1)CCCC2`, the Potency was 6.75 µM (active). With `O=c1ccnc(Nc2ccc(Cl)cc2)[nH]1` the Potency was 21.3 µM (active). With `FC(F)(F)C1CCCN(c2nsc3ccccc23)C1` (stereo unspecified) the Potency was 2.69 µM (active). `C=CC1=C(C(=O)O)N2C(=O)[C@@H](NC(=O)/C(=N\OCC(=O)O)c3csc(N)n3)[C@H]2SC1` was tested, and the Potency was 2.69 µM (active). In the case of `CC(C)(C)c1nnc(NC(=O)C2c3ccccc3Oc3ccccc32)s1`, the Potency is reported as 19 µM (active). `COC(=O)c1[nH]c2ccccc2c1NC(=O)CN1CCCc2ccccc21` was tested, and the “inhibition” value was -26.9%. In the case of `Nc1nc(SCc2ccc([N+](=O)[O-])cc2)c2ncn(C3OC(CO)C(O)C3O)c2n1` (stereo unspecified), the Potency is reported as 23.9 µM (active). For `Cc1cccc(-n2c(N)c(C(=O)N3CCN(C)CC3)sc2=S)c1`, the Potency was 6.01 µM (active). `O=c1[nH]c(=S)[nH]c2[nH]c(=S)[nH]c12` was tested, and the Potency was 1.35 µM (active). In the case of `N/C(=N\OC(=O)Nc1ccc(Cl)c(Cl)c1)c1ncc(C(F)(F)F)cc1Cl`, the Potency is reported as 26.9 µM (active). `O=[N+]([O-])c1c(NCCO)cc(Sc2nc3ccccc3s2)c2nonc12` was tested, and the Potency was 0.601 µM (active). `N#Cc1cccc(CSc2ncnc(N)n2)c1` was tested, and the Potency was 13.5 µM (active). `Cc1c(C)c2ccc(OCC(=O)N3CCN(c4cccc(Cl)c4)CC3)cc2oc1=O` was tested, and the Potency was 4.78 µM (active). With `O=C(NCc1ccc(Cl)c(Cl)c1)c1cccnc1` the Potency was 13.5 µM (active). With `C/C=C\C=C\C(=O)N1CC2(CC(c3cccc(NC(=O)/C(C)=C\C)c3)=NO2)C[C@H]1C(N)=O` (stereo partly specified) the Potency was 9.53 µM (active). With `C=C(C)C(=O)Nc1cccc(C2=NOC3(C2)C[C@H](C(N)=O)N(C(=O)C(c2ccccc2)c2ccccc2)C3)c1` (stereo partly specified) the Potency was 1.51 µM (active). In the case of `Cc1nn(Cc2ccc(Cl)c(Cl)c2)c(C)c1NC(=O)c1cc(C2CC2)on1`, the Potency is reported as 5.36 µM (active). In the case of `COc1ccc(N/C=C(\C2OC(=O)c3ccccc32)[N+](=O)[O-])cc1` (stereo unspecified), the “inhibition” value is reported as 4.35%. For `CCn1nc(C(=O)NNS(=O)(=O)c2cc(/C=C/C(=O)O)cc(OC)c2OC)c2ccccc2c1=O`, the “inhibition” value was 8.28%. With `Cc1ccc(NC(=O)c2cc(-c3ccc(C)o3)nc3ccccc23)nc1` the Potency was 6.75 µM (active). For `CCc1ccc(NC(=O)C(=O)NNC(=O)c2cccs2)cc1`, the “inhibition” value was -33.3%. With `O=c1[nH]c2ccccc2n2c(-c3ccccc3)nnc12` the Potency was 6.01 µM (active). With `Cc1ccc(C)c(-c2nnc(NC(=O)CS(=O)(=O)c3ccccc3)o2)c1` the “inhibition” value was -22.9%. With `Cc1nc(N)nc(SCc2ccc([N+](=O)[O-])cc2)c1N` the Potency was 10.7 µM (active). With `O=C(Cc1ccc([N+](=O)[O-])cc1)N/N=C/c1ccco1` the Potency was 19 µM (active). For `Cn1ccc(=Nc2ccc(NC(=O)c3ccc(N=c4ccn(C)c5ccc([N+](=O)[O-])cc45)cc3)cc2)cc1`, the “inhibition” value was -28.5%. With `O=C1CSC(=S)N1c1ccc(Cl)c(Cl)c1` the “inhibition” value was 16.2%.
